# Measured values: PubChem BioAssay AID1159580 (chemical genetic matrix, 2015)
# The campaign covered roughly 5,500 compounds. About 2,000 (36%) were called active. Another 18% or so got no clear call; they are omitted. Some of the results follow. Unmarked numbers belong to inactive results. Cut-off read from the data, not from the text of the source: active = normalized growth mostly below about 0.91 (no sharp cut-off); inconclusive = no clear call, values can overlap the other calls; inactive = mostly above about 0.92.
# Experiment: chemical genetic growth profiling, strain panel (AID 1159580);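 note: tested at 20 µM; growth read once vehicle control cultures reached saturation at 30 °C; 1 = growth at the plate median or of vehicle wells; lower values mean less growth of the strain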
# Conditions: growth OD
smiles,measurement,setting,value
O=C1OCCN1/N=C\c1ccc([N+](=O)[O-])o1,normalized growth,"S. cerevisiae deletion strains, locus YJR075W, strain HOC1, active compounds read low",0.981
same,normalized growth,"S. cerevisiae deletion strains, locus YKL009W, strain mrt4, active compounds read low",0.915
same,normalized growth,"S. cerevisiae deletion strains, locus YKL068W, active compounds read low",0.999
same,normalized growth,"S. cerevisiae deletion strains, locus YKL085W, strain MDH1 (second series), active compounds read low",0.99
same,normalized growth,"S. cerevisiae deletion strains, locus YKL085W, strain MDH1, active compounds read low",0.99
same,normalized growth,"S. cerevisiae deletion strains, locus YKL160W, strain elf1, active compounds read low",0.984
same,normalized growth,"S. cerevisiae deletion strains, locus YKR001C, strain vps1, active compounds read low",0.938
same,normalized growth,"S. cerevisiae deletion strains, locus YKR026C, strain gcn3, active compounds read low",1
same,normalized growth,"S. cerevisiae deletion strains, locus YKR091W, strain srl3, active compounds read low",0.997
same,normalized growth,"S. cerevisiae deletion strains, locus YLL001W, strain dnm1, active compounds read low",0.978
same,normalized growth,"S. cerevisiae deletion strains, locus YLL026W, active compounds read low",0.988
same,normalized growth,"S. cerevisiae deletion strains, locus YLL041C, strain sdh2, active compounds read low",1
same,normalized growth,"S. cerevisiae deletion strains, locus YLR027C, strain aat2, active compounds read low",0.955
same,normalized growth,"S. cerevisiae deletion strains, locus YLR039C, strain RIC1, active compounds read low",0.657 (active)
same,normalized growth,"S. cerevisiae deletion strains, locus YLR058C, strain SHM2, active compounds read low",0.967
same,normalized growth,"S. cerevisiae deletion strains, locus YLR102C, strain apc9, active compounds read low",0.988
same,normalized growth,"S. cerevisiae deletion strains, locus YLR113W, strain HOG1, active compounds read low",0.869
same,normalized growth,"S. cerevisiae deletion strains, locus YLR221C, strain rsa3, active compounds read low",0.975
same,normalized growth,"S. cerevisiae deletion strains, locus YLR258W, strain gsy2, active compounds read low",0.976
same,normalized growth,"S. cerevisiae deletion strains, locus YLR262C, strain YPT6 (second series), active compounds read low",0.888
same,normalized growth,"S. cerevisiae deletion strains, locus YLR262C, strain YPT6, active compounds read low",0.683
same,normalized growth,"S. cerevisiae deletion strains, locus YLR268W, strain sec22, active compounds read low",0.831 (active)
same,normalized growth,"S. cerevisiae deletion strains, locus YLR320W, strain mms22, active compounds read low",0.956
same,normalized growth,"S. cerevisiae deletion strains, locus YLR330W, strain CHS5, active compounds read low",1
same,normalized growth,"S. cerevisiae deletion strains, locus YLR342W, strain FKS1 (second series), active compounds read low",0.943
same,normalized growth,"S. cerevisiae deletion strains, locus YLR342W, strain FKS1, active compounds read low",1
same,normalized growth,"S. cerevisiae deletion strains, locus YLR357W, strain rsc2, active compounds read low",1.03
same,normalized growth,"S. cerevisiae deletion strains, locus YLR370C, strain arc18, active compounds read low",0.942
same,normalized growth,"S. cerevisiae deletion strains, locus YLR371W, strain rom2, active compounds read low",0.99
same,normalized growth,"S. cerevisiae deletion strains, locus YLR384C, strain iki3, active compounds read low",1
same,normalized growth,"S. cerevisiae deletion strains, locus YLR418C, strain cdc73, active compounds read low",0.847
same,normalized growth,"S. cerevisiae deletion strains, locus YML016C, strain PPZ1, active compounds read low",0.987
same,normalized growth,"S. cerevisiae deletion strains, locus YML032C, strain rad52, active compounds read low",0.494 (active)
same,normalized growth,"S. cerevisiae deletion strains, locus YML120C, strain ndi1, active compounds read low",0.965
same,normalized growth,"S. cerevisiae deletion strains, locus YML124C, strain tub3, active compounds read low",1.01
same,normalized growth,"S. cerevisiae deletion strains, locus YMR058W, strain fet3, active compounds read low",0.79 (active)
same,normalized growth,"S. cerevisiae deletion strains, locus YMR078C, strain ctf18, active compounds read low",0.976
same,normalized growth,"S. cerevisiae deletion strains, locus YMR125W, strain sto1, active compounds read low",0.93
same,normalized growth,"S. cerevisiae deletion strains, locus YMR129W, active compounds read low",1
same,normalized growth,"S. cerevisiae deletion strains, locus YMR205C, strain PFK2, active compounds read low",1.02
same,normalized growth,"S. cerevisiae deletion strains, locus YMR223W, strain ubp8, active compounds read low",0.91
same,normalized growth,"S. cerevisiae deletion strains, locus YMR231W, strain pep5, active compounds read low",0.998
same,normalized growth,"S. cerevisiae deletion strains, locus YMR307W, strain GAS1, active compounds read low",0.761
same,normalized growth,"S. cerevisiae deletion strains, locus YNL067W, strain RPL9B, active compounds read low",0.97
same,normalized growth,"S. cerevisiae deletion strains, locus YNL071W, strain lat1, active compounds read low",0.997
same,normalized growth,"S. cerevisiae deletion strains, locus YNL128W, strain TEP1, active compounds read low",0.997
same,normalized growth,"S. cerevisiae deletion strains, locus YNL153C, strain GIM3, active compounds read low",0.842 (active)
same,normalized growth,"S. cerevisiae deletion strains, locus YNL183C, strain NPR1, active compounds read low",0.848
same,normalized growth,"S. cerevisiae deletion strains, locus YNL209W, strain ssb2, active compounds read low",0.979
same,normalized growth,"S. cerevisiae deletion strains, locus YNL233W, strain BNI4, active compounds read low",0.987
same,normalized growth,"S. cerevisiae deletion strains, locus YNL248C, strain rpa49, active compounds read low",0.84 (active)
same,normalized growth,"S. cerevisiae deletion strains, locus YNL250W, strain rad50, active compounds read low",0.713 (active)
same,normalized growth,"S. cerevisiae deletion strains, locus YNL271C, strain bni1, active compounds read low",0.978
same,normalized growth,"S. cerevisiae deletion strains, locus YNL298W, strain CLA4, active compounds read low",0.95
same,normalized growth,"S. cerevisiae deletion strains, locus YNL307C, strain MCK1, active compounds read low",0.955
same,normalized growth,"S. cerevisiae deletion strains, locus YNL322C, strain KRE1 (second series), active compounds read low",0.992
same,normalized growth,"S. cerevisiae deletion strains, locus YNL322C, strain KRE1, active compounds read low",0.999
same,normalized growth,"S. cerevisiae deletion strains, locus YNR049C, strain mso1, active compounds read low",1.02
same,normalized growth,"S. cerevisiae deletion strains, locus YNR052C, strain pop2, active compounds read low",0.899 (active)
same,normalized growth,"S. cerevisiae deletion strains, locus YOL006C, strain TOP1, active compounds read low",0.891
same,normalized growth,"S. cerevisiae deletion strains, locus YOL012C, strain htz1",1.16
same,normalized growth,"S. cerevisiae deletion strains, locus YOL147C, strain pex11, active compounds read low",0.991
same,normalized growth,"S. cerevisiae deletion strains, locus YOR001W, strain rrp6, active compounds read low",0.904
same,normalized growth,"S. cerevisiae deletion strains, locus YOR061W, strain CKA2, active compounds read low",0.988
same,normalized growth,"S. cerevisiae deletion strains, locus YOR069W, strain VPS5, active compounds read low",0.992
same,normalized growth,"S. cerevisiae deletion strains, locus YOR070C, strain gyp1, active compounds read low",1.01
same,normalized growth,"S. cerevisiae deletion strains, locus YOR080W, strain dia2, active compounds read low",0.986
same,normalized growth,"S. cerevisiae deletion strains, locus YOR083W, strain WHI5, active compounds read low",0.962
same,normalized growth,"S. cerevisiae deletion strains, locus YOR106W, strain vam3, active compounds read low",0.938
same,normalized growth,"S. cerevisiae deletion strains, locus YOR136W, strain idh2, active compounds read low",0.959
same,normalized growth,"S. cerevisiae deletion strains, locus YOR144C, strain elg1, active compounds read low",0.969
same,normalized growth,"S. cerevisiae deletion strains, locus YOR184W, strain ser1, active compounds read low",0.862 (active)
same,normalized growth,"S. cerevisiae deletion strains, locus YOR231W, strain MKK1, active compounds read low",0.777 (active)
same,normalized growth,"S. cerevisiae deletion strains, locus YOR265W, strain rbl2, active compounds read low",0.997
same,normalized growth,"S. cerevisiae deletion strains, locus YOR270C, strain vph1, active compounds read low",0.92
same,normalized growth,"S. cerevisiae deletion strains, locus YOR290C, strain snf2, active compounds read low",0.912
same,normalized growth,"S. cerevisiae deletion strains, locus YOR316C, strain cot1, active compounds read low",0.999
same,normalized growth,"S. cerevisiae deletion strains, locus YPL051W, strain arl3, active compounds read low",0.943
same,normalized growth,"S. cerevisiae deletion strains, locus YPL055C, strain LGE1, active compounds read low",0.882
same,normalized growth,"S. cerevisiae deletion strains, locus YPL078C, strain atp4, active compounds read low",0.932
same,normalized growth,"S. cerevisiae deletion strains, locus YPL106C, strain sse1, active compounds read low",0.889
same,normalized growth,"S. cerevisiae deletion strains, locus YPL240C, strain hsp82, active compounds read low",1.01
same,normalized growth,"S. cerevisiae deletion strains, locus YPL241C, strain CIN2, active compounds read low",0.988
same,normalized growth,"S. cerevisiae deletion strains, locus YPL256C, strain CLN2, active compounds read low",0.909
same,normalized growth,"S. cerevisiae deletion strains, locus YPR119W, strain clb2, active compounds read low",0.989
same,normalized growth,"S. cerevisiae deletion strains, locus YPR141C, strain kar3, active compounds read low",0.993
same,normalized growth,"S. cerevisiae deletion strains, locus YPR163C, strain tif3, active compounds read low",0.993
same,normalized growth,"S. cerevisiae deletion strains, locus YPR167C, strain met16, active compounds read low",0.986
same,normalized growth,"S. cerevisiae deletion strains, strain wtn01, active compounds read low",0.87 (active)
same,normalized growth,"S. cerevisiae strains, strain wild type, active compounds read low",0.99
